Results: the supplement of paper PMC10849652
The full data set covers some 7,900 targets. This sample favours those with a hit. About 0.6% of all pairs of compound and target were hits.

How the values were obtained:
Test in all cases: log2 fold change, soluble protein after heating vs DMSO (PISA); higher = thermal stabilisation; K562 cells, 10 uM, 30 min; active = over 0.2 and 3.5 SD of the protein, either way, in both replicates (recomputed)
bafetinib = compound: Cc1ccc(NC(=O)c2ccc(CN3CC[C@H](N(C)C)C3)c(C(F)(F)F)c2)cc1Nc1nccc(-c2cncnc2)n1 [bafetinib]
Outline: (§1)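 K562 cells at 2×10^6 cells/mL were treated with 10 μM compound for 30 min. Aliquots were heated for 3 min across 48°C-58°C, pooled, and extracted in PBS with 0.5% NP-40 at 4°C; soluble protein was the supernatant after 21,000xg for 90 min. Soluble protein was quantified by TMTpro 16plex LC-MS/MS with channel sums equalised, and reported as log2 fold change in thermal stability against DMSO controls, with values from duplicates.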

[1] = compound: Cc1cccc(CC(=O)N2CCc3c2ccc(-c2cn(C)c4ncnc(N)c24)c3F)n1
Outline: as §1

nilotinib = compound: Cc1cn(-c2cc(NC(=O)c3ccc(C)c(Nc4nccc(-c5cccnc5)n4)c3)cc(C(F)(F)F)c2)cn1 [nilotinib]
Outline: as §1

[2] = compound: Cc1nc(Nc2n[nH]c3c2CN(C(=O)N[C@H](CN(C)C)c2ccccc2)C3(C)C)c2sccc2n1
Outline: as §1

dasatinib = compound: Cc1nc(Nc2ncc(C(=O)Nc3c(C)cccc3Cl)s2)cc(N2CCN(CCO)CC2)n1 [dasatinib]
Outline: as §1

[3] = compound: Cc1ncc(-c2ccnc(Nc3ccc(S(C)(=O)=O)cc3)n2)n1C(C)C
Outline: as §1

[4] = compound: Cn1cc(-c2ccc3c(c2)CCN3C(=O)Cc2cccc(C(F)(F)F)c2)c2c(N)ncnc21
Outline: as §1

[5] = compound: Cn1cc(-c2ccc3nnc(C(F)(F)c4ccc5ncccc5c4)n3n2)cn1
Outline: as §1

tipifarnib = compound: Cn1cncc1[C@@](N)(c1ccc(Cl)cc1)c1ccc2c(c1)c(-c1cccc(Cl)c1)cc(=O)n2C [tipifarnib]
Outline: as §1

mubritinib = compound: FC(F)(F)c1ccc(/C=C/c2nc(COc3ccc(CCCCn4ccnn4)cc3)co2)cc1 [mubritinib]
Outline: as §1

[6] = compound: NC(=O)Nc1cc(-c2cccc(F)c2)sc1C(=O)N[C@H]1CCCNC1
Outline: as §1

[7] = compound: NC(=O)c1cnc(N[C@@H]2CCCC[C@@H]2N)nc1Nc1cccc(-n2nccn2)c1
Outline: as §1

[8] = compound: NC1(c2ccc(-c3nc4ccn5c(=O)[nH]nc5c4cc3-c3ccccc3)cc2)CCC1
Outline: as §1

[9] = compound: NCC(=O)Nc1ccc(-n2nc(C(F)(F)F)cc2-c2ccc3c(ccc4ccccc43)c2)cc1
Outline: as §1

entinostat = compound: Nc1ccccc1NC(=O)c1ccc(CNC(=O)OCc2cccnc2)cc1 [entinostat]
Outline: as §1

vorinostat = compound: O=C(CCCCCCC(=O)Nc1ccccc1)NO [vorinostat]
Outline: as §1

citarinostat = compound: O=C(CCCCCCNC(=O)c1cnc(N(c2ccccc2)c2ccccc2Cl)nc1)NO [citarinostat]
Outline: as §1

silmitasertib = compound: O=C(O)c1ccc2c(c1)nc(Nc1cccc(Cl)c1)c1ccncc12 [silmitasertib]
Outline: as §1

[10] = compound: O=C1NC(=O)C(c2cnc3ccccn23)=C1c1cn2c3c(cc(F)cc13)CN(C(=O)N1CCCCC1)CC2
Outline: as §1

[11] = compound: c1cc(OCCN2CCCCC2)cc(-c2n[nH]c3ccc(-c4nnc[nH]4)cc23)c1
Outline: as §1

Measured: log2 fold change

STAT3 (UniProt P40763)
inactive: bafetinib -0.015 | [1] -0.003 | nilotinib -0.097 | [2] -0.216 | dasatinib -0.141 | [3] 0.026 | [4] -0.027 | [5] 0.013 | tipifarnib -0.172 | mubritinib 0.024 | [6] -0.001 | [7] -0.047 | [8] -0.2 | [9] -0.092 | entinostat 0.089 | vorinostat 0.101 | citarinostat 0.062 | silmitasertib 0.103 | [10] -0.036 | [11] -0.016

SURF1 (UniProt Q15526)
Sequence of UniProt Q15526 (Q15526 whole entry, looked up): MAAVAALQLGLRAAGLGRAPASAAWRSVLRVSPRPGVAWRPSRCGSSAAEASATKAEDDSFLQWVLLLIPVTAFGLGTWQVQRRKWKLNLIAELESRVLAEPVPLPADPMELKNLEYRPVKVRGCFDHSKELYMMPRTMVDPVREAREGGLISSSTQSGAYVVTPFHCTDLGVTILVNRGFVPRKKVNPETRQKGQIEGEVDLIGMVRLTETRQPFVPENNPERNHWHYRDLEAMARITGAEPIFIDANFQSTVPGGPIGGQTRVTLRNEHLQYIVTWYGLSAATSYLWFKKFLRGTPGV
inactive: bafetinib -0.184 | [1] -0.042 | nilotinib -0.065 | [2] 0.028 | dasatinib -0.028 | [3] 0.011 | [4] 0.021 | [5] 0.019 | tipifarnib -0.061 | mubritinib 0.042 | [6] -0.007 | [7] 0.014 | [8] -0.176 | [9] -0.135 | entinostat 0.077 | vorinostat 0.059 | citarinostat 0.112 | silmitasertib -0.04 | [10] -0.031 | [11] -0.043

SRSF3 (UniProt P84103)
Sequence of UniProt P84103 (P84103 whole entry, looked up): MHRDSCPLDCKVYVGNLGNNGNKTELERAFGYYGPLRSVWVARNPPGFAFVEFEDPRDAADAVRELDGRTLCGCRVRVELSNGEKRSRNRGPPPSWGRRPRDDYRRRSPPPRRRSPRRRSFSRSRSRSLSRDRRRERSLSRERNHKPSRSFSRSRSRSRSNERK
active: [2] -0.544
inactive: bafetinib 0.126 | [1] -0.028 | nilotinib 0.075 | dasatinib 0.173 | [3] 0.082 | [4] -0.199 | [5] -0.154 | tipifarnib 0.134 | mubritinib -0.097 | [6] -0.05 | [7] 0.148 | [8] 0.396 | [9] 0.064 | entinostat -0.126 | vorinostat -0.026 | citarinostat -0.105 | silmitasertib -0.033 | [10] 0.194 | [11] -0.141

SLC25A42 (UniProt Q86VD7)
inactive: bafetinib -0.081 | [1] -0.069 | nilotinib 0.009 | [2] -0.024 | dasatinib -0.025 | [3] 0.048 | [4] -0.022 | [5] -0.049 | tipifarnib 0.017 | mubritinib 0.051 | [6] 0.121 | [7] 0.021 | [8] -0.015 | [9] 0.05 | entinostat -0.027 | vorinostat -0.102 | citarinostat -0.015 | silmitasertib -0.033 | [10] -0.034 | [11] -0.046

ST6GAL1 (UniProt P15907)
inactive: bafetinib 0.001 | [1] 0.029 | nilotinib 0.168 | [2] -0.048 | dasatinib 0.131 | [3] -0.001 | [4] 0.007 | [5] -0.02 | tipifarnib 0.128 | mubritinib -0.023 | [6] -0.101 | [7] 0.089 | [8] -0.079 | [9] -0.004 | entinostat -0.106 | vorinostat -0.045 | citarinostat 0.025 | silmitasertib 0.024 | [10] 0.017 | [11] -0.064

SPTBN1 (UniProt Q01082)
inactive: bafetinib 0.064 | [1] -0.017 | nilotinib -0.01 | [2] -0.145 | dasatinib -0.043 | [3] 0.054 | [4] -0.009 | [5] -0.007 | tipifarnib -0.045 | mubritinib -0.075 | [6] -0.051 | [7] -0.04 | [8] -0.041 | [9] -0.016 | entinostat 0.011 | vorinostat 0.026 | citarinostat -0.009 | silmitasertib 0.127 | [10] 0.009 | [11] -0.007

SPG21 (UniProt Q9NZD8)
active: [7] 0.305
inactive: bafetinib 0.158 | [1] -0.129 | nilotinib -0.173 | [2] -0.06 | dasatinib -0.087 | [3] 0.171 | [4] 0.022 | [5] 0.027 | tipifarnib -0.115 | mubritinib -0.042 | [6] 0.072 | [8] -0.054 | [9] 0.123 | entinostat 0.004 | vorinostat 0.013 | citarinostat -0.001 | silmitasertib -0.013 | [10] -0.104 | [11] 0.007

STOM (UniProt P27105)
inactive: bafetinib -0.01 | [1] 0.043 | nilotinib 0.039 | [2] -0.007 | dasatinib 0.039 | [3] -0.03 | [4] -0.043 | [5] 0.055 | tipifarnib 0.031 | mubritinib -0.008 | [6] -0.104 | [7] -0.043 | [8] -0.069 | [9] -0.019 | entinostat -0.003 | vorinostat 0.025 | citarinostat 0.007 | silmitasertib 0.067 | [10] 0.042 | [11] -0.091

SNX1 (UniProt Q13596)
inactive: bafetinib -0.149 | [1] 0.146 | nilotinib -0.133 | [2] 0 | dasatinib -0.191 | [4] 0.07 | [5] -0.028 | tipifarnib -0.002 | mubritinib 0.057 | [6] -0.01 | [9] 0.011 | entinostat 0.121 | vorinostat 0.147 | citarinostat 0.054 | silmitasertib -0.062 | [10] -0.04 | [11] -0.094
active: [3] -0.45 | [7] -0.375 | [8] -0.336

SNX9 (UniProt Q9Y5X1)
inactive: bafetinib -0.015 | [1] 0.03 | nilotinib -0.06 | [2] -0.064 | dasatinib -0.131 | [3] 0.006 | [4] -0.023 | [5] -0.008 | tipifarnib -0.013 | mubritinib 0.009 | [6] -0.013 | [7] -0.022 | [8] -0.102 | [9] -0.055 | entinostat 0.037 | vorinostat 0.058 | citarinostat 0.024 | silmitasertib 0.033 | [10] -0.065 | [11] -0.067

TFRC (UniProt P02786)
active: bafetinib -0.277 | [8] -0.823
inactive: [1] -0.038 | nilotinib -0.005 | [2] -0.043 | dasatinib 0.009 | [3] -0.018 | [4] 0.012 | [5] 0.027 | tipifarnib -0.004 | mubritinib 0.052 | [6] -0.021 | [7] -0.031 | [9] -0.001 | entinostat -0.008 | vorinostat -0.02 | citarinostat 0.062 | silmitasertib 0.006 | [10] -0.023 | [11] -0.071

TBC1D10B (UniProt Q4KMP7)
inactive: bafetinib -0.01 | [1] 0.022 | nilotinib 0.013 | [2] -0.09 | dasatinib -0.064 | [3] -0.149 | [4] 0.07 | [5] 0 | tipifarnib 0.039 | mubritinib 0.013 | [6] -0.141 | [7] 0.007 | [8] 0.038 | [9] -0.027 | entinostat 0.017 | vorinostat -0.03 | citarinostat 0.039 | silmitasertib -0.009 | [10] -0.005
active: [11] -0.283

SUOX (UniProt P51687)
inactive: bafetinib -0.084 | [1] -0.181 | nilotinib 0.063 | [2] 0.013 | dasatinib 0 | [3] -0.066 | [4] -0.015 | [5] 0.063 | tipifarnib 0.019 | mubritinib 0.032 | [6] -0.031 | [7] -0.022 | [8] 0.025 | [9] -0.005 | entinostat -0.014 | vorinostat -0.124 | citarinostat -0.017 | silmitasertib -0.021 | [10] -0.027 | [11] 0.014

STARD9 (UniProt Q9P2P6)
Sequence of UniProt Q9P2P6 (Q9P2P6 whole entry, looked up): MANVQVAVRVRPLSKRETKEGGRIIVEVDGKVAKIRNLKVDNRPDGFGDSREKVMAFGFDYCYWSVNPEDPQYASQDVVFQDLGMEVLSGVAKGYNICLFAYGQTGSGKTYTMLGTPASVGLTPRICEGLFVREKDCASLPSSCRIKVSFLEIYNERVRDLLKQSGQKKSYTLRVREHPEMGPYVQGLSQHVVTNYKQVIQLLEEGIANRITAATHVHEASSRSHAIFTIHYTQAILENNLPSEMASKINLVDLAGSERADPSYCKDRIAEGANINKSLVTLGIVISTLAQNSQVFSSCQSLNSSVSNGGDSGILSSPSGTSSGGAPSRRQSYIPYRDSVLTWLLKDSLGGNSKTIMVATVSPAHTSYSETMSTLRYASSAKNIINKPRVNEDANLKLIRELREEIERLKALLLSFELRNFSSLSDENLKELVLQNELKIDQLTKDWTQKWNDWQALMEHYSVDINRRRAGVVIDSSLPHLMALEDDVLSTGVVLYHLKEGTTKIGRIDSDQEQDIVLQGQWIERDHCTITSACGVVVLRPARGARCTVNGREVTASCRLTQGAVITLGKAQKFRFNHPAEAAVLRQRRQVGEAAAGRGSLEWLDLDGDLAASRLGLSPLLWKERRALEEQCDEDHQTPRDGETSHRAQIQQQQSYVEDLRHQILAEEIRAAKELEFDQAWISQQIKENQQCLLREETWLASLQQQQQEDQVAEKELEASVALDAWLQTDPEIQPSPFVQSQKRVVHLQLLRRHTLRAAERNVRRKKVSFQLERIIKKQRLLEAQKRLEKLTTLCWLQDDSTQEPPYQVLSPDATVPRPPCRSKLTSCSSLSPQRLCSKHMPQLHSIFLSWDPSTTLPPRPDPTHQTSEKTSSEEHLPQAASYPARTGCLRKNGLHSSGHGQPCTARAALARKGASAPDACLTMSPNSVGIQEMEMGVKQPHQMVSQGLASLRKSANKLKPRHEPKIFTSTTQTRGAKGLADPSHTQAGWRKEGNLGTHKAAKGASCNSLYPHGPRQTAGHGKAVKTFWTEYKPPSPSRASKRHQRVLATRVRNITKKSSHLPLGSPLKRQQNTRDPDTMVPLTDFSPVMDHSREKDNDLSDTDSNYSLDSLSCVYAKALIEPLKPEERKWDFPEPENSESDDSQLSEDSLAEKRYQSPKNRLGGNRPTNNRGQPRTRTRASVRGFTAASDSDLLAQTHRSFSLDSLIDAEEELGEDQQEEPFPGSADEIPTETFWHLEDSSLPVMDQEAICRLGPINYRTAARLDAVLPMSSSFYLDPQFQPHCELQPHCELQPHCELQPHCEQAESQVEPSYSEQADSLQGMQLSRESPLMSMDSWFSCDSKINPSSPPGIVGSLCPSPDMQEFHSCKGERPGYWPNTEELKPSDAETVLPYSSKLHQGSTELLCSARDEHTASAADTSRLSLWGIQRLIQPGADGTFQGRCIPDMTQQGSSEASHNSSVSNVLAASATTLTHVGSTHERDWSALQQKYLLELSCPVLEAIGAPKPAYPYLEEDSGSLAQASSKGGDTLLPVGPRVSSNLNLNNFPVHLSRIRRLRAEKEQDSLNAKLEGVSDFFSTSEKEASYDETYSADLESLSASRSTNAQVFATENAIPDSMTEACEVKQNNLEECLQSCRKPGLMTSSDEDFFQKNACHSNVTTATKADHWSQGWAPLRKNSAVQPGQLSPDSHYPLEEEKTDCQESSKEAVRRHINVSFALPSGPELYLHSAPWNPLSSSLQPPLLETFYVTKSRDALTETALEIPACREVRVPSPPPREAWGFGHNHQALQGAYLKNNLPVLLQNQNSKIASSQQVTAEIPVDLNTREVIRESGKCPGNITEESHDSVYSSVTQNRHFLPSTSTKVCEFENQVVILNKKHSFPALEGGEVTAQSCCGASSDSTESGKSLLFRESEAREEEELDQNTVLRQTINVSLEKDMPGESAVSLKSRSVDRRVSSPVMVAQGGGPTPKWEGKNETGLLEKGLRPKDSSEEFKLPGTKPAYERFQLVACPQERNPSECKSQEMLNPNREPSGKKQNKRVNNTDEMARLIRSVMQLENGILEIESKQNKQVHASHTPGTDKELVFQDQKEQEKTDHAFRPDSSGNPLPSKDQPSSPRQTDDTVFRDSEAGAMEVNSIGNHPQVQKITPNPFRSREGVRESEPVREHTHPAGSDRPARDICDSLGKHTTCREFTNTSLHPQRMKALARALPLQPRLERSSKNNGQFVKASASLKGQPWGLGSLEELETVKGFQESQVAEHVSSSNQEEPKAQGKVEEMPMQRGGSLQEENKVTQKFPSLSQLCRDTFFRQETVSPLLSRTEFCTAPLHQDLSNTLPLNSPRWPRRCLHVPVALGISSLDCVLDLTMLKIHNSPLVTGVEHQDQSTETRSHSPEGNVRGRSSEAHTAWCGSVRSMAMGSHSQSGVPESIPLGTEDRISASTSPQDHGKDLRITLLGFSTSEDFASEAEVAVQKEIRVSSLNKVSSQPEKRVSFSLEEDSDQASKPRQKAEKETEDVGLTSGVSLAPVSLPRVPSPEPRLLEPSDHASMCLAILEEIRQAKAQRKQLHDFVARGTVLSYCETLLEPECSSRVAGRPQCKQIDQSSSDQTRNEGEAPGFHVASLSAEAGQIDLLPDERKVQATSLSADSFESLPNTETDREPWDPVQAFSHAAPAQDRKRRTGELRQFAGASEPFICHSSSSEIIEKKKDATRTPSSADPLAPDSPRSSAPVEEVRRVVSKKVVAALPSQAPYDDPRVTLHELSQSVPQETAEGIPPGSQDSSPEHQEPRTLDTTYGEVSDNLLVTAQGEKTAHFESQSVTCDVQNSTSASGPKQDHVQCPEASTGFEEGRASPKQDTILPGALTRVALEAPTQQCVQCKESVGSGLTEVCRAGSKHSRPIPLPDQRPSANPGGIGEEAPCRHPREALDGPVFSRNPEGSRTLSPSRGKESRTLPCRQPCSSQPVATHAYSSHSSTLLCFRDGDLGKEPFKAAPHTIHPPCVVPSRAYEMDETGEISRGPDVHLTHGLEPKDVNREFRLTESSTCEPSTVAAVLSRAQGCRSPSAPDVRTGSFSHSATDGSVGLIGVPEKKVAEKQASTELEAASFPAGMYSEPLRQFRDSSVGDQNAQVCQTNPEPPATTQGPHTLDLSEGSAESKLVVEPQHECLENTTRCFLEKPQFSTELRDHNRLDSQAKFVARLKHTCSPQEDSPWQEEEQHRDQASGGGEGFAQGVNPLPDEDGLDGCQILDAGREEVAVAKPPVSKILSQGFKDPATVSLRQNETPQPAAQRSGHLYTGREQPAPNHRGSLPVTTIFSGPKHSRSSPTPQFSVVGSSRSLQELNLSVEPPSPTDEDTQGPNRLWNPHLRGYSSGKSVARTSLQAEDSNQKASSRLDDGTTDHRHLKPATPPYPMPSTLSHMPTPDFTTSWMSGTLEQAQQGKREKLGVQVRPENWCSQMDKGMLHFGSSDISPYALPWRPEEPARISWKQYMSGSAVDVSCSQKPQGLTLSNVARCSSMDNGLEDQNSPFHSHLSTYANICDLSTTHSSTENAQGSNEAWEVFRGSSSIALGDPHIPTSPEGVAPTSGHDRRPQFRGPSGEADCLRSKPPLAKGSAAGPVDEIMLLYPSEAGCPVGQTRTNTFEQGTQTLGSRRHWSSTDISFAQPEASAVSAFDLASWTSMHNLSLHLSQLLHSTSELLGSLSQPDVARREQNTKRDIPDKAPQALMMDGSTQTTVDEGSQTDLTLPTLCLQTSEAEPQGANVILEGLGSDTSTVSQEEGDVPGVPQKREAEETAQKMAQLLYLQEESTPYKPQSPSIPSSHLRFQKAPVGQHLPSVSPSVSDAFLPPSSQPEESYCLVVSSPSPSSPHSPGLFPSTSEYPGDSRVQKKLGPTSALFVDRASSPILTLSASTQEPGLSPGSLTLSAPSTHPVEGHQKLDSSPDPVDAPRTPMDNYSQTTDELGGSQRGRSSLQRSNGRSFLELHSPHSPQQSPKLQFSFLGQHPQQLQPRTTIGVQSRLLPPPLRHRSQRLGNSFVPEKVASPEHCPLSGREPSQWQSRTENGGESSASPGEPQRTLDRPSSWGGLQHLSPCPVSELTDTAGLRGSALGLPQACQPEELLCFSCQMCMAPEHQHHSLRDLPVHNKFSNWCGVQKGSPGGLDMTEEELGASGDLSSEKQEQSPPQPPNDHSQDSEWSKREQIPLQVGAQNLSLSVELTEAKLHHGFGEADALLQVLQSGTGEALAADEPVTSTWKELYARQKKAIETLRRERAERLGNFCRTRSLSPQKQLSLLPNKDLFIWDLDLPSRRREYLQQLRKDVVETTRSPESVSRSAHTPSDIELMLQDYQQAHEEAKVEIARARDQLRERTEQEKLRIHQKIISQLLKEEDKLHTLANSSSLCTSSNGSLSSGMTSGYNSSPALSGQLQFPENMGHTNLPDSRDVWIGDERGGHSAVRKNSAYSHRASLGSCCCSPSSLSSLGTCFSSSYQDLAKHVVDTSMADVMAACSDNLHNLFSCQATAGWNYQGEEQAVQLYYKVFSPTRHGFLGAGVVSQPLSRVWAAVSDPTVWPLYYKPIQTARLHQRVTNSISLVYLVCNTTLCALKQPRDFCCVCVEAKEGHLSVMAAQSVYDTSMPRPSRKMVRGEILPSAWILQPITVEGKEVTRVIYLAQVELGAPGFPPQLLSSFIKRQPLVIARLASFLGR
inactive: bafetinib 0.012 | [1] -0.029 | nilotinib 0.016 | [2] 0.157 | dasatinib 0.091 | [3] 0.002 | [4] 0.076 | [5] 0.047 | tipifarnib 0.07 | mubritinib 0.129 | [6] -0.179 | [7] -0.029 | [8] 0.058 | [9] 0.073 | entinostat 0.007 | vorinostat 0 | citarinostat -0.026 | silmitasertib 0.025 | [10] -0.048 | [11] 0.028

TK1 (UniProt P04183)
inactive: bafetinib -0.04 | [1] -0.028 | nilotinib -0.002 | [2] 0.028 | dasatinib 0.032 | [3] -0.036 | [4] 0.015 | [5] 0 | tipifarnib 0 | mubritinib 0.056 | [6] 0.021 | [7] 0.018 | [8] 0.02 | [9] 0.031 | entinostat -0.068 | vorinostat -0.007 | citarinostat 0.016 | silmitasertib 0.013 | [10] -0.025 | [11] -0.027

SLC9A6 isoform 2 (UniProt Q92581)
inactive: bafetinib -0.049 | [1] 0.012 | nilotinib 0.039 | [2] 0.011 | dasatinib 0.017 | [3] -0.002 | [4] -0.019 | [5] 0.026 | tipifarnib 0.047 | mubritinib 0.033 | [6] -0.021 | [7] 0.016 | [8] -0.091 | [9] -0.02 | entinostat -0.017 | vorinostat -0.078 | citarinostat 0.025 | silmitasertib 0.027 | [10] -0.021 | [11] -0.073
